PubChem BioAssay AID1964107 (National Center for Advancing Translational Sciences (NCATS), 2024)
About 360 (1.2%) of roughly 31,000 compounds were called active. Inconclusive results (about 8%) are left out. The sample as a whole holds a higher share of actives than the screen did. A number with no mark means an inactive call. Calls come from the whole dose curve.

What follows are compounds tested against Polyprotein P1234 (Chikungunya virus (strain S27-African prototype)) (UniProt Q8JUX6) (assay: Primary qHTS for inhibitors of NSP2Pro chikungunya virus (CHIKV)). Settings: FRET peptide cleavage, fluorescence 1 h; series mostly up to 24.9 µM; activity change, negative = inhibition: at the top concentration.
Chain of Polyprotein P1234 (Chikungunya virus (strain S27-African prototype)) (Q8JUX6 whole entry, looked up): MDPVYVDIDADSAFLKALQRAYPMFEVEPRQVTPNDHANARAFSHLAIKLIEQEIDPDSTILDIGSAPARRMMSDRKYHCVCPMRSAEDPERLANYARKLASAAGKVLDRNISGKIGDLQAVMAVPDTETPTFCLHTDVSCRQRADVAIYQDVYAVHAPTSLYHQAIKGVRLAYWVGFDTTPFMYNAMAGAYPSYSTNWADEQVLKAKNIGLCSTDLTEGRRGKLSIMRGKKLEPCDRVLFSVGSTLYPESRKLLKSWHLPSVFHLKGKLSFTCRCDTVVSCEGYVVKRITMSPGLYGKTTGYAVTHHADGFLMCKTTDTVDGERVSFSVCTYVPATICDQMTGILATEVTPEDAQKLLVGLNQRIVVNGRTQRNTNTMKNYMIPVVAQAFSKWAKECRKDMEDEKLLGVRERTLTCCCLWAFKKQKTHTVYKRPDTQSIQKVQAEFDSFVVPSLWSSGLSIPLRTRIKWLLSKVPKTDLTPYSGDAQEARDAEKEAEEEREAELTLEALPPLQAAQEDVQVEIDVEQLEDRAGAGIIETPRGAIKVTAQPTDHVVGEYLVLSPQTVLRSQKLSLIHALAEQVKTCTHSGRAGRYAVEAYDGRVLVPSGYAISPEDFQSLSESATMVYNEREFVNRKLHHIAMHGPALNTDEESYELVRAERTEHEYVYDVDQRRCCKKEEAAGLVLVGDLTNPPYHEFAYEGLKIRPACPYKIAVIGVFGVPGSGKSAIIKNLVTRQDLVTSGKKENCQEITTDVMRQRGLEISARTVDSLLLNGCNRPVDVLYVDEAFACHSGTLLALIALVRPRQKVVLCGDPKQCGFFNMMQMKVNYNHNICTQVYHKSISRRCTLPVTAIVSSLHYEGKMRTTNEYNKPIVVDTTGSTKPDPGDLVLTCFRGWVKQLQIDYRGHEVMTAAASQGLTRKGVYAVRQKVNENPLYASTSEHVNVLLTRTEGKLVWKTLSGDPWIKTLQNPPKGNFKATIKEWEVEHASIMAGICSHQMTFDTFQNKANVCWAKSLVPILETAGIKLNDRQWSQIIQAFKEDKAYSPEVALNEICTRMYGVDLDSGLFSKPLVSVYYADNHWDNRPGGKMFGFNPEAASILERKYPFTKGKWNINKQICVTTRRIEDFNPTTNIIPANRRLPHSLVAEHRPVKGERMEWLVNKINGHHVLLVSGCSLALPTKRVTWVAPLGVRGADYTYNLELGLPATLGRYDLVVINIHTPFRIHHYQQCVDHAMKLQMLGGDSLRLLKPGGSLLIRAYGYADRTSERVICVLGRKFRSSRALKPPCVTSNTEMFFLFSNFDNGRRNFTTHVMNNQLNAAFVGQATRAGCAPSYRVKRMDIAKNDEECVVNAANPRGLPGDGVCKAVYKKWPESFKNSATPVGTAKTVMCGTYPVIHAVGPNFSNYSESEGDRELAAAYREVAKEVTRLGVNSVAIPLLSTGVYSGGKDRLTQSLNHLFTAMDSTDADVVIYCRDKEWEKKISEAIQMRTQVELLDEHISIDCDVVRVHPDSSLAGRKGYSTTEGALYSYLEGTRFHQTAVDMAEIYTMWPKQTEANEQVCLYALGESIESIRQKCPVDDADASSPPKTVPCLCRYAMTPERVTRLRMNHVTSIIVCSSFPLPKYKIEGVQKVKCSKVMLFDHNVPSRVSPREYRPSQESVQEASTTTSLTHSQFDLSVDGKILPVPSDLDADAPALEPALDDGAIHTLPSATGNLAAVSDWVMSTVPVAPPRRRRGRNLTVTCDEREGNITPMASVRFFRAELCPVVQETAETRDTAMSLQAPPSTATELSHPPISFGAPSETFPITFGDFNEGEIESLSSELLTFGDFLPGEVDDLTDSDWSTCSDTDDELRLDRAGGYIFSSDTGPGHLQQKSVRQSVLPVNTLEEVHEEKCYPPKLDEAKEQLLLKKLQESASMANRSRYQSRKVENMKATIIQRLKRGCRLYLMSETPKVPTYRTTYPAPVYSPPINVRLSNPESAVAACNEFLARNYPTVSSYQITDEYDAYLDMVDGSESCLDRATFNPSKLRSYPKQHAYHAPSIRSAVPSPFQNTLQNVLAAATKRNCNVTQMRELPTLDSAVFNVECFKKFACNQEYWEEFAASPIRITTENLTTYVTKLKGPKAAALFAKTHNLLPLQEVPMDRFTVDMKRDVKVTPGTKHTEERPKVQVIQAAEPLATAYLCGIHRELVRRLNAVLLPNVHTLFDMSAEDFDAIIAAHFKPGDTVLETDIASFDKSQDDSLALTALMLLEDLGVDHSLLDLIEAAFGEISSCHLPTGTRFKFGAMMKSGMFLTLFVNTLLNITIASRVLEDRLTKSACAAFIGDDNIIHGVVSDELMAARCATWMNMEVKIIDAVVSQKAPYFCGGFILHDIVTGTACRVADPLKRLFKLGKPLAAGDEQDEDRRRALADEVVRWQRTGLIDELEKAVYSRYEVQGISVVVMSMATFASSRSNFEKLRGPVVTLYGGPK
Description: PI: Natalia J. Martinez Ph.D. National Center for Advancing Translational Sciences (NCATS), National Institute of Health (NIH), Rockville, Maryland Chikungunya virus (CHIKV) is a mosquito-borne RNA virus that has emerged as one of the most important global arboviral threats in the last decade. Although the first CHIKV vaccine has recently been FDA approved for use in healthy adults at increased risk, to date, there are no available antiviral drugs for CHIKV infection. CHIKV nsP2 protease plays a crucial role in the processing of the viral polypeptide precursor to release enzymes required for viral replication, thus making it a promising drug target for antiviral discovery. Here, we established a high-throughput pipeline to identify small molecule inhibitors of nsP2 proteolytic activity. The pipeline is composed of a suite of 1,536-well in vitro assays to support quantitative high-throughput (qHTS) screening campaigns. Specifically, we developed a fluorescence resonance energy transfer (FRET)-based assay using a fluorogenic peptide substrate encompassing an endogenous cleavage site and purified recombinant protease domain (nsP2pro). Using this assay, we interrogated ~37,000 small molecules, including those in drug repurposing libraries as well as chemically diverse and medicinal chemistry-friendly compounds. Hits were selected for follow-up validation against full-length nsP2 and an additional peptide. FRET-based 1,536-well assays for papain, hepatitis C virus NS3-4A, and human furin proteases were implemented to characterize compound selectivity. […] Novel compounds were identified to be potential nsP2 inhibitors and molecular docking analyses were performed to explain the binding mode of selected hits. In vitro antiviral activity was evaluated for a subset of compounds using a high-throughput CHIKV infection assay. To our knowledge, the pipeline presented here is unprecedented for CHIKV antiviral discovery research.
PROTOCOL TABLE (as described by Inglese J, Shamu CE and Guy RK. 2007) SEQUENCE No. (e.g., 1, 2, 3, etc.); […] (e.g., Cells, Incubation, Reagent, etc.); VALUE; DESCRIPTION. 1; Control / Compound; 20 nL; Echo 655 acoustic dispenser, Greiner 1536-well solid bottom black plate. 2; Enzyme; 4 uL; BioRAPTR FRD liquid dispenser (Beckman Coulter). 3; Incubation; 15 min; room temperature. 4; Reagent; 4 uL; 2.5 uM Peptide 2 substrate. 5; Incubation; 1 hr; room temperature. 6; Detection; Fluorescence; WiewLux microplate reader (PerkinElmer), 525 nm excitation, 598/25 nm emission. NOTES (numbers refer to sequence numbers above). 1. Briefly, 20 nL DMSO, positive control ZnAc (20nM final concentration), and test compounds were transferred into a 1,536-well solid bottom black plate (789176-F, Greiner One) via Echo 655 acoustic dispenser (Beckman Coulter). For primary screens, compounds were tested at 7 concentrations, 1:3 dilution points ranging from 25 uM to 34 nM. Follow-up confirmatory screens were carried out at 11 concentrations, 1:3 dilution points from 25 uM to 0.42 nM. 2. Four uL nsP2pro enzyme mix (150 nM final concentration) in 10 mM Tris-HCl pH 8.0 with 0.01% Tween 20 assay buffer was dispensed into the plate using a BioRAPTR FRD liquid dispenser (Beckman Coulter). 3. The plate was incubated at room temperature (protected from light) for 15 min 4. Four microliter of peptide 2 substrate (2.5 uM final concentration) in assay buffer was added to the plate. 5. After 1 hour, plates were immediately read on a ViewLux high-throughput CCD imager (Exposure = 10 sec, Gain = High, Speed = Slow, Binning = 2X). The above assay was also incorporated in the NCATS HTS facility41, which allowed for robotic liquid and compound dispensing, microplate handling, and fluorescence reading.. REFERENCE: Inglese J, Shamu CE and Guy RK, Reporting data from high throughput screening of small molecule libraries, Nature Chemical Biology, 2007, 3(8): 438-441. doi.org/10.1038/nchembio0807-438.
% is set by controls: 0 for no effect and ±100 for the full control effect; potency is the fitted concentration of half-maximal effect.
Note: nearly all actives have a fitted effect of over 60% in size.

Compound | activity change, negative = inhibition | outcome | Potency
O=C(Nc1ccc(O)c(-c2nc3ccccc3o2)c1)c1ccc(-c2cccc(Cl)c2)o1 | -11.1% |  | 
COc1cc(OC)c(NC(=O)c2ccc(Cc3cc4c(cc3C)C(C)(C)CCC4(C)C)o2)c(OC)c1 |  |  | 11.1 µM (active)
CCOc1ccc(N(CC)C(=O)C2CCN(S(=O)(=O)c3cccc4nonc34)CC2)cc1 | -21.2% |  | 
COc1ccc(C(=O)Nc2cccc(C(=O)OCc3cc(=O)n4c5c(sc4n3)CCCC5)c2)cc1 | -10.2% |  | 
Cc1ccc(-c2ccc(=O)n(CCNC(C)c3ccco3)n2)cc1 (stereo unspecified) | -11.9% |  | 
Cc1cc(C(=O)NC2CC(c3cc(=O)[nH]cn3)C2)cc(S(N)(=O)=O)c1C (stereo unspecified) | 1.79% |  | 
O=C(c1nc(-c2ccsc2)c2cnccn12)N1CCCC1 | -15.1% [at 39.2 µM] |  | 
COC(=O)c1ccccc1NC(=O)c1ccc(COc2ccccc2Cl)o1 | -24.7% |  | 
CC(C)Sc1oc(-c2cccs2)nc1S(=O)(=O)c1ccc(Cl)cc1 | -23.7% |  | 
O=C(CSc1nccn1C1CCCC1)Nc1cc(C(F)(F)F)ccc1Cl | -12.2% |  | 
COc1ccccc1OCCCn1c(-c2ccc(Cl)cc2)nc2ccccc2c1=O | -10.8% |  | 
COc1ccc(CNC(=O)c2cc3c(s2)CN(C2CC2)C3)cc1OC |  | inactive | 
CCOc1ccc(NC(=O)Cn2nc3n(c2=O)CCN(Cc2ccccc2C)C3=O)cc1 | -3.88% |  | 
CC1=C[C@@H](CNC2CCOCC2)[C@H](C(C)C)C[C@H]1Cc1nc2ccc(F)cc2[nH]1 | 3.26% [at 39.2 µM] |  | 
Clc1ccccc1CSc1nncn2c1cc1occc12 | -10.5% |  | 
CCCN1CCc2nc(N3CCN(C)CC3)ncc2C1 | 20.9% |  | 
COc1ccc(C2=Nn3c(nnc3-c3ccccc3O)SC2)cc1 | 2.77% |  | 
Oc1ccc2c3c1O[C@H]1c4[nH]c5c(N=C=S)cccc5c4C[C@@]4(O)[C@@H](C2)N(CC2CC2)CC[C@]314 | 0.0256% |  | 
Cc1nn(Cc2ccccc2)c(C)c1[C@@H]1C=C[C@@H](NC(=O)NC(C)C)C1 |  |  | 14.1 µM (active)
CCOC(=O)c1c(S(=O)(=O)NCC(=O)Nc2ccc(Cl)c(C(F)(F)F)c2)c(C)n(C)c1C | -19.1% |  | 
O=C(Cn1nc(C2CC2)ccc1=O)NCCc1ccccc1 | -6.14% |  | 
COC([CH2][Hg])CNC(=O)c1ccccc1OCC(=O)O (stereo unspecified) |  |  | 1.49 µM (active)
O=C(Cn1c(=O)n(-c2ccc(F)cc2)c(=O)c2sccc21)Nc1cccc(C(F)(F)F)c1 | 8.21% |  | 

Compound | activity change, negative = inhibition | outcome | Potency
Fc1cc(Nc2nc(-c3ccncc3)nc3ccccc23)ccc1N1CCCCC1 |  | inactive | 
COc1ccc(N2Cc3cccc(C(=O)O)c3C2=O)cc1OC | -3.96% |  | 
Cc1ncc([N+](=O)[O-])n1C[C@H](O)CN1CCOCC1 | 11.8% |  | 
CC(Nc1ncnc2ccc(-c3ccc4c(c3)OCO4)cc12)c1ccco1 (stereo unspecified) |  | inactive | 
Cc1nc(CNC(=O)[C@H]2CCC[C@@H](O)C2)nc2c1CCCC2 | 1% |  | 
COc1ccccc1CNC(=O)CN1CCCC(CO)(CC2CC2)C1 (stereo unspecified) |  | inactive | 
COc1cccc(-n2ccn(CC(=O)NCc3ccc(C)cc3)c(=O)c2=O)c1 | -14.9% |  | 
OCC1(CCCc2ccccc2)CCCNC1 (stereo unspecified) |  | inactive | 
CN(C(=O)c1ccc2c(c1)N(Cc1cccc(Cl)c1)C(=O)c1ccccc1S2=O)C1CCCCC1 (stereo unspecified) | -7.42% |  | 
CC1=C(C(=O)N2CCN(c3cccc(C(F)(F)F)c3)CC2)C2(CCCCC2)OC1=O | -21.5% |  | 
COc1cccc(CNc2ccc(S(=O)(=O)Nc3cc(C)on3)cc2)c1O |  | inactive | 
CCOc1ccc(NC(=O)Cn2c(C)ccc(C#N)c2=O)cc1 | 1.17% |  | 
CCOc1ccc(N(Cc2ccccc2)C(=O)c2nc(SCC)ncc2Cl)cc1 | 4.15% |  | 
COCC(=O)N(C[C@H]1O[C@@H](CC(=O)NC2CC2)[C@H](O)[C@@H]1O)C[C@H]1O[C@@H](CC(=O)NC2CC2)[C@H](O)[C@@H]1O |  | inactive | 
O=C(Nc1ncc(Cc2ccc(C(F)(F)F)cc2)s1)c1ccc(-c2ccc([N+](=O)[O-])cc2)o1 | -11.4% |  | 
O=C(C1CCCC1)N1CC2(CCCN(Cc3ccccn3)C2)Cc2ccccc21 (stereo unspecified) |  | inactive | 
Cc1ccccc1[C@@H](C(=O)NC1CCCCC1)N(C(=O)Cn1ccnc1C)c1cccc(F)c1 | 4.93% |  | 
Cc1ccc(N2CCN(C(=O)CCc3c(C)nc4c(c3C)c(=O)n(C)c(=O)n4C)CC2)c(C)c1 | -6.64% |  | 
Cc1cnc(C2CCC2)n1C1CCN(C(=O)CCC2CCCC2)CC1 | -1.69% |  | 
CCC(C)C(=O)O[C@H]1[C@@H](OC(=O)c2ccoc2)C[C@](C)(O)[C@]23OC(C)(C)[C@H](C[C@H](OC(=O)c4ccoc4)[C@]12COC(C)=O)[C@H]3OC(C)=O (stereo partly specified) | -3.85% [at 10 µM] |  | 
O=C(Nc1cc(C(F)(F)F)ccc1Cl)c1ccc2c(c1)CCN2S(=O)(=O)c1ccccc1 | -9.56% |  | 
CC(C)NC(=O)c1nn(-c2ccccc2F)nc1CO | 0.972% |  | 
Cc1nn(C(C)C(=O)NCCc2ccccc2)c(=O)c2c1sc1ccccc12 (stereo unspecified) | -15.8% |  | 
